Compound activity (PubChem BioAssay)
Most compounds without a hit are left out; they make up all but 5% or so of the library.
VACV Venus inh: qHTS for Stage-Specific Inhibitors of Vaccinia Orthopoxvirus: Venus Reporter Primary qHTS; AID 720580, 2013; hit rate 0.46% among 330,000; Vaccinia virus Venus reporter expression, fluorescence; Potency, µM (highest dose often 36.5 µM), hits mostly inhibitors; calls by dose curve; tested in A549 cells; further: nearly all actives have a fitted effect of over 30% in size
Tb PYK inh: qHTS of Trypanosoma Brucei Inhibitors; TbPYK enzyme, Kinase-Glo Plus ATP luminescence, 45 min; Potency, µM (top dose mostly 76.8 µM), most hits filed as inhibitors; pyruvate kinase (Trypanosoma brucei), Q57TT1; hit rate 0.12% among 410,000; further: nearly all actives have a fitted effect of over 50% in size
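T. brucei PYK with substrate was exposed to pin-transferred compounds across a concentration series, then started with 130 uM ADP (final). After 45 min at room temperature, Kinase-Glo Plus luminescence was read, normalized and curve-fitted.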
HCMV inh: qHTS Assay for inhibitors of the human cytomegalovirus (HCMV); HFF cells, HCMV-luciferase reporter, 72 h; active compounds read low; activity change, negative = inhibition, % at 57.5 µM; hit rate 4.5% among 410,000; in the data active means activity change below about -60%; inconclusive means no clear call, values can overlap the other calls; inactive means above about -39%
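HFF cells seeded 16 h at 37C, treated with compounds, infected with luciferase-reporter HCMV at MOI 1 PFU/cell; luciferase read at 72 h post infection, normalized to buffer-only and Salinomycin controls.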
VACV mCherry inh: qHTS for Stage-Specific Inhibitors of Vaccinia Orthopoxvirus: mCherry Reporter Primary qHTS | Vaccinia virus mCherry reporter infection, fluorescence | Potency, µM (highest dose often 36.5 µM), hits mostly inhibitors | hit rate 0.63% among 310,000 | AID 720579, 2013; calls by dose curve; tested in A549 cells; further: nearly all actives have a fitted effect of over 35% in size
LmPK inh: qHTS Assay for Inhibitors of Leishmania Mexicana Pyruvate Kinase (LmPK). Q27686. purified LmPK, Kinase-Glo ATP luminescence, 1 h. Potency, µM (titrated, usually from 57.5 µM), most hits filed as inhibitors. hit rate 0.37% among 290,000. AID 1721, 2009
Target sequence (Q27686 whole entry, looked up): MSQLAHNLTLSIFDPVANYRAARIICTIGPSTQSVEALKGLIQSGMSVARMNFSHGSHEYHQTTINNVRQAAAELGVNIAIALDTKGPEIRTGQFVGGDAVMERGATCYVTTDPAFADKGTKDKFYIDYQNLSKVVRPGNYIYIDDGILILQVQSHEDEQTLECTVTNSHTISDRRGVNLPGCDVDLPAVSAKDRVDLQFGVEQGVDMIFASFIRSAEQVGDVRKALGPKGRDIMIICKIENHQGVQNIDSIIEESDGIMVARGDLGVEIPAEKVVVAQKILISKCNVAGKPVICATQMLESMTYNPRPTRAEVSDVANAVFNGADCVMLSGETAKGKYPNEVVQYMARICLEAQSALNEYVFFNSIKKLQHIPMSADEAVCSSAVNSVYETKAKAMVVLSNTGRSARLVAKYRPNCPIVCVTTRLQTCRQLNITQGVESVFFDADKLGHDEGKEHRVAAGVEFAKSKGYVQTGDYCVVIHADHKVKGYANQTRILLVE
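Purified LmPK (0.1 nM) converted ADP (0.1 mM) to ATP with PEP (0.5 mM) in imidazole buffer pH 7.2 with KCl and MgCl2, 1 h at room temperature. ATP was read by Kinase-Glo luminescence; data normalized to uninhibited and no-enzyme controls.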
Each line names hits and unclear results; the compound was inactive in the other large screens. Unless noted, the call rests on the fitted dose curve; in most records, active means well fitted curve in the direction sought with a large enough effect; inconclusive means small, poorly fitted or top-dose-only effect, or another doubt; inactive means no such curve, though single readings can be large; an effect the other way counts as inactive or inconclusive.

C#Cc1ccc(CN2CCC(C(=O)Nc3ccc(Oc4ccccc4)nc3)CC2)cc1	HCMV inh active (no result: VACV Venus inh, VACV mCherry inh)
COc1ccc(S(=O)(=O)NCC(c2ccc(N(C)C)cc2)N2CCc3ccccc32)cc1 (stereo unspecified)	none (no result: LmPK inh)
O=C1CC(c2ccc3c(c2)OCCO3)Oc2ccc([N+](=O)[O-])cc21 (stereo unspecified)	HCMV inh -76.6 (no result: VACV Venus inh, VACV mCherry inh)
CCc1nnc(SCC(=O)Nc2ccc(OC)c(OC)c2)c2cc3occc3n12	none (no result: LmPK inh)
CN(C)c1ccc(C=Cc2ccnc3c(O)cccc23)cc1	VACV Venus inh inconclusive, HCMV inh -99, VACV mCherry inh inconclusive (no result: LmPK inh)
CCc1ccc(/C=C/c2c([N+](=O)[O-])c(=O)n(C)c(=O)n2C)cc1	HCMV inh -97.9 (no result: VACV Venus inh, VACV mCherry inh)
O=C(CN1C(=O)c2ccccc2S1(=O)=O)c1ccc2c(c1)OCCCO2	HCMV inh -95.8
CC(=O)c1cnc(N(C)C)s1	none
O=c1[nH]n(CC2COC3(CCCCC3)O2)c(=O)c2ccccc12 (stereo unspecified)	none
CC1SC(=NC(=O)c2ccncc2)NC1=O (stereo unspecified)	none
N#CC1(NC(=O)COC(=O)c2ccccc2[N+](=O)[O-])CCCCC1	none (no result: LmPK inh)
COc1ccc(-c2nc3cnc(Nc4cccc(OC(F)(F)F)c4)cc3n2C)cc1OC	none (no result: VACV Venus inh, Tb PYK inh, VACV mCherry inh, LmPK inh)
COc1ccc(N2CCN(C(=O)c3ccc(N(C)S(=O)(=O)c4ccc(OC)cc4)cc3)CC2)cc1	HCMV inh -63
O=c1ccc(Cc2ccc(Cl)cc2)n[nH]1	none
Cc1ccc(NC(=O)c2cc(N3C(=O)C=CC3=O)ccc2N2CCOCC2)cc1	Tb PYK inh 22.4µM, HCMV inh inconclusive
CCCCn1c(=O)c(-[n+]2ccccc2)c([O-])c2ccccc21	HCMV inh -62 (no result: VACV mCherry inh)
O=[N+]([O-])c1ccc(-c2nc(C(Cl)Cl)c3ccccc3n2)cc1	HCMV inh -102.4
CSc1cccc(NC(=O)NCc2cccc(CNC(=O)Nc3cccc(SC)c3)c2)c1	HCMV inh inconclusive (no result: VACV Venus inh, VACV mCherry inh)
Cc1ccc(S(=O)(=O)CC(CN2CCCCC2)N2CCCCC2)cc1 (stereo unspecified)	VACV Venus inh inconclusive, HCMV inh -98.8, VACV mCherry inh inconclusive
CCOc1ccc(N2CC(C(=O)Nc3cc(S(=O)(=O)N4CCCCC4)ccc3C)CC2=O)cc1 (stereo unspecified)	none (no result: LmPK inh)
Cc1ccc(-c2nc(S(=O)(=O)c3ccccc3)c(SCC(=O)NCC3CCCO3)o2)cc1 (stereo unspecified)	HCMV inh -60, VACV mCherry inh inconclusive
CCN1C(C(=O)c2ccccc2)=C(OC(=O)c2ccc(OC)cc2)c2ccccc2S1(=O)=O	HCMV inh -68.1 (no result: LmPK inh)
Cc1cc(Br)ccc1NC(=O)CN1C(=O)c2cccnc2Sc2ccccc21	none (no result: LmPK inh)
CN(C)C(=O)c1ccc(Nc2cc3c(cn2)cc(-c2cccnc2)n3Cc2ccccc2)cc1	none (no result: VACV Venus inh, Tb PYK inh, VACV mCherry inh, LmPK inh)
CCOc1cc(C)c(-c2onc(C(F)(F)F)c2-c2csc(C)n2)c(O)c1	HCMV inh inconclusive (no result: VACV Venus inh, VACV mCherry inh)
CC(Nc1ncnc2sccc12)c1ccccc1 (stereo unspecified)	HCMV inh -85.5
O=C(Cn1cc([N+](=O)[O-])cn1)Nc1cccnc1	none
Nc1ccc(-c2cc(NC=O)c3ncc(-c4cccc(C(F)(F)F)c4)n3c2)cn1	VACV Venus inh 11.2µM, VACV mCherry inh inconclusive (no result: LmPK inh)
CCN(CC)CCCN=C1N[C@@H](c2cccc(F)c2)C(C(=O)OC)=C(C)N1Cc1ccccc1	VACV Venus inh 28µM, VACV mCherry inh inconclusive (no result: LmPK inh)
O=S(c1ccccc1O)S(=O)c1ccccc1O (stereo unspecified)	Tb PYK inh 4.47µM (no result: LmPK inh)
COc1ccc2sc(-c3ccc(S(C)(=O)=O)cc3)c(C#CCO)c2c1	VACV Venus inh inconclusive, HCMV inh inconclusive, VACV mCherry inh 10µM (no result: LmPK inh)
COC(=O)c1ccc(S(=O)(=O)N2CCCN(Cc3cccc(Br)c3F)CC2)n1C	HCMV inh -74.5 (no result: VACV Venus inh, VACV mCherry inh)
Cc1cc[n+](CC[n+]2ccc(C)cc2)cc1	none (no result: LmPK inh)
Cn1c(NC(=O)c2ccccc2C(F)(F)F)cc(=O)n(C)c1=O	HCMV inh -66
CC1CCN(C(=O)c2ccc(NS(=O)(=O)c3ccc4[nH]c(=O)[nH]c4c3)cc2)CC1	HCMV inh -97.9 (no result: LmPK inh)
COC(=O)C1=C(C)N(Cc2cccc(C(F)(F)F)c2)C(=NCc2ccc3c(c2)OCO3)NC1c1cccc(F)c1 (stereo unspecified)	none (no result: VACV Venus inh, Tb PYK inh, VACV mCherry inh, LmPK inh)
COc1ccc(CNC(=O)c2ccc3c(c2)nc2n3CCCCC2)cc1	none (no result: LmPK inh)
Cc1nc2ccc(S(=O)(=O)N(C)CC(=O)Nc3ccc(C(C)C)cc3)cc2s1	HCMV inh -60 (no result: LmPK inh)
CCCC1(CCC)NC(=O)N(CC(=O)Nc2ccccc2OC)C1=O	HCMV inh -108.7 (no result: VACV Venus inh, VACV mCherry inh)
CC(C)(C(=O)NCc1ccco1)n1cc(NC(=O)c2cncc(Br)c2)cn1	none (no result: VACV Venus inh, Tb PYK inh, VACV mCherry inh, LmPK inh)
Cc1cccc(C(=O)N2CCCC(N3CCN(c4cccc(Cl)c4)CC3)C2)n1 (stereo unspecified)	none
CCC(CO)Nc1ncnc2onc(-c3ccc(F)cc3)c12 (stereo unspecified)	none
COc1ccc(CCNC(=O)CN2C(=O)CSc3ccc(S(=O)(=O)N4CCOCC4)cc32)cc1OC	HCMV inh inconclusive (no result: VACV Venus inh, VACV mCherry inh)
O=C(Nc1ccc2oc(-c3ccccc3)nc2c1)c1ccccc1F	HCMV inh -89.3
CC(Oc1ccccc1)c1ccnc2nc(N3CCOCC3)nn12 (stereo unspecified)	none
Cc1ccc(NC(=O)CSc2nn(-c3ccccc3)c(=S)s2)cc1S(=O)(=O)N(C)C	VACV Venus inh inconclusive, HCMV inh -78, VACV mCherry inh inconclusive
CCOC(=O)c1cnc(-n2nc(C)cc2C)nc1NCCO	none (no result: VACV Venus inh, VACV mCherry inh)
O=C(COc1ccccc1)Nc1ccc2nc(SCC(=O)N3CCOCC3)sc2c1	none (no result: LmPK inh)
CCOC(=O)c1c(C)[nH]c(C(=O)OCC(=O)NC(C)(C)C)c1C	HCMV inh -80
Cc1ccc(Cc2nc3ccccc3nc2SCC(=O)NCc2ccc(F)cc2)cc1	none (no result: LmPK inh)
CC1CCC2(CC1)NC(=O)N(CC(=O)N1c3ccccc3CC1C)C2=O (stereo unspecified)	HCMV inh -71 (no result: LmPK inh)
CCOc1ccc(-c2nc3c(s2)CCc2onc(-c4ccc(OC)cc4)c2-3)cc1	HCMV inh -60.4 (no result: LmPK inh)
Cc1ccc(S(=O)(=O)n2cc(-c3ccccc3)c3ccccc32)cc1	VACV Venus inh inconclusive, HCMV inh -71, VACV mCherry inh inconclusive (no result: LmPK inh)
COc1ccc2nc(N3CCN(C(=O)CS(=O)(=O)c4ccc(C)cc4)CC3)sc2c1	VACV Venus inh inconclusive, HCMV inh -64.2, VACV mCherry inh inconclusive (no result: LmPK inh)
CCOc1ccccc1C(=O)n1nc2nc(C)cc(C)c2c1N	none
CCOc1ccc(CN(C)C(=O)CNC(=O)C2CCCCC2)cc1	none
CC(C)c1ccc(NC(=O)N2CCN(c3ccc(Cl)c(Cl)c3)CC2)cc1	HCMV inh -79 (no result: LmPK inh)
